Among the data in article PMC7819943, “Rice protein-binding microarrays: a tool to detect cis-acting elements near promoter regions in rice” are binding signal values, retold here.

In all, about 68,000 sequences were measured (“fluorescence intensity (a.u.)”: median about 9,100, highest 2% from about 16,000 on). The entries come from a sample that favours the highest values as a whole.

For the assay, the target named is OsWRKY34 (Oryza sativa, UniProt Q0JBA9 1-250). Nature of the assay: protein-binding microarray (RPBM); PBS, 2% BSA, 51.3 ng/ul salmon testes DNA, 50 uM zinc acetate, 200 nM TF, 25 C, 1 h; high values mean tight binding. The settings on record: protein: recombinant; tags: N-terminal polyhistidine and DsRed monomer fusion (pET32a); label: CyDye5-dUTP incorporated in the synthesized complementary strand; 3' TTTTT single-stranded linker to array surface; dsDNA, one strand shown. An outline of the steps: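 Transcription factors were each fused at the N-terminus to a polyhistidine tag plus DsRed and expressed in E. coli BL21-CodonPlus before Ni–NTA purification. Binding to a double-stranded custom Agilent array was carried out with 200 nM protein at 25 °C for 1 h in PBS, 2% BSA, salmon testes DNA and 50 µM zinc acetate. The binding signal is per-feature fluorescence intensity, in arbitrary units, on an Axon 4000B scanner.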
Sequence of OsWRKY34 (Q0JBA9 entry or part of it): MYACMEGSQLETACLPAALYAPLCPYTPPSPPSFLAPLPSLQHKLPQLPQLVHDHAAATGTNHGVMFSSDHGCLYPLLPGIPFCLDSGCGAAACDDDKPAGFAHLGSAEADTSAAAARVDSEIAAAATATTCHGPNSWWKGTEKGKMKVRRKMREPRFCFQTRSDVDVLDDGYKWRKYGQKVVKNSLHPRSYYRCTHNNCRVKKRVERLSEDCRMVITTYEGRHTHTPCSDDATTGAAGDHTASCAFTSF
With “TTGACACCGTTGACTTTTTAGCACATGTTTGACCGTTCGTCGGAGTCACCTAGTGCAG”, the binding signal was 35800 fluorescence intensity (a.u.).
In the case of “GAGTCATAGTAGTGTAGTAGTGGGTCAACTCAGTCAAGTCCGGAGTCACCTAGTGCAG” it was 8290 fluorescence intensity (a.u.); in that of “GGTTAGGTGGCATTTGAATTTAAAACGTATATGTGGACTCCGGAGTCACCTAGTGCAG”, 13900 fluorescence intensity (a.u.); in that of “CCTCGTTCTTCTTCTTCTCTCTCTGGTTTTACATTTTTACCGGAGTCACCTAGTGCAG”, 10300 fluorescence intensity (a.u.).
Then “AGCACATAGCTAGTTAGCCACATATTATTTGATCACTAAACGGAGTCACCTAGTGCAG”, with 8980 fluorescence intensity (a.u.); and “GCGGGGCGGTGACAACGACGGCGGTGCGGGGCGGTGGTGACGGAGTCACCTAGTGCAG”, with 10300 fluorescence intensity (a.u.); and “GAGGTGGGTGTGGAACTGTGGATGCGGGTCGGGGAGATCGCGGAGTCACCTAGTGCAG”, with 16900 fluorescence intensity (a.u.).
Take “CTCTCACACCGTGCCATATCCCGAACATCCCTTGATCGAACGGAGTCACCTAGTGCAG”: the binding signal is 9530 fluorescence intensity (a.u.).
In the case of “CCTACTTGTTGGCTTCTATCTCCTGTTAATTAATTTCTCACGGAGTCACCTAGTGCAG”, the binding signal is 8450 fluorescence intensity (a.u.).
Turning to “CGCCTCGCGGCAGGCAGCCGAGCTGTCTCCAACCGTGCCGCGGAGTCACCTAGTGCAG”, the binding signal is 37300 fluorescence intensity (a.u.).
“ACCTCCTTTTCATACAGCCGGCGTGGCATTTGTGGGCCCACGGAGTCACCTAGTGCAG”: the binding signal was 9220 fluorescence intensity (a.u.).
As to “GATCGTTTCTATTCCTAATTCGTTTTCTTTATACTCCCTCCGGAGTCACCTAGTGCAG”, the binding signal was 11100 fluorescence intensity (a.u.).
Then “GTTGCAGGGTGGGGATTGTTAAATTTATTGTTTGGCTGGACGGAGTCACCTAGTGCAG”, with 16600 fluorescence intensity (a.u.).
As for “GTCGTGGGCGGGAGGTGGTGGTGGTGGTGCTGCTGCATTGCGGAGTCACCTAGTGCAG”, the binding signal is 11600 fluorescence intensity (a.u.).
Take “GGCATCCTACACTCTAGCTAGCCCACAGTCCGCTGCCGGCCGGAGTCACCTAGTGCAG”: the binding signal is 8790 fluorescence intensity (a.u.).
Then “ACTTCACCGGTTTCCGGCGTCCGGCGCGGCGCCTGCAGAACGGAGTCACCTAGTGCAG”, with 9530 fluorescence intensity (a.u.); and “TTTCTTTTTCTTGGTTTTTTTTTGTCTTTTCTTCTTTTTCCGGAGTCACCTAGTGCAG”, with 18200 fluorescence intensity (a.u.); and “ATTGAGCGATTTTCGGTATTTCACGATGGGTTATATTTTACGGAGTCACCTAGTGCAG”, with 8720 fluorescence intensity (a.u.).
In the case of “CTAGAAGGTGACTTTTCCAACTCAACTCTCGTTTTTTCACCGGAGTCACCTAGTGCAG” it was 11500 fluorescence intensity (a.u.); in that of “ATCCGTCCGTTTCGTTCCGTACGAACCGCCGGCGTTCAAACGGAGTCACCTAGTGCAG”, 8580 fluorescence intensity (a.u.).
Then “CCTCTACGCGCGGCCAACGCCGCCGCCGCCGCCGCCGCTCCGGAGTCACCTAGTGCAG”, with 8370 fluorescence intensity (a.u.); and “TTTTGAGTTTTTGTGTGAACTGTTTGACCACTCGTCTTATCGGAGTCACCTAGTGCAG”, with 8250 fluorescence intensity (a.u.).
For “TCCTCCGAATCCCAATCTCTCGCAGTTCGTTCGAGGAGCTCGGAGTCACCTAGTGCAG”, the binding signal was 8540 fluorescence intensity (a.u.).
Regarding “ATCTTTTCTCTTCTCGACTTCTCGTATGCCGCGTCCCGTCCGGAGTCACCTAGTGCAG”, the binding signal was 11100 fluorescence intensity (a.u.).
In the case of “TCTCTCTCTCTCCTTCGGCTCATTCGTCACTGTTCCACCGCGGAGTCACCTAGTGCAG” it was 11300 fluorescence intensity (a.u.).
In the case of “ACCGTGTCGAGCTATGTCTCCTCATCCTCGCTATGTTTCACGGAGTCACCTAGTGCAG”, the binding signal was 14800 fluorescence intensity (a.u.).
In the case of “GTTGACTTTTTTTTAAACATGTTTGACCATTCATCTTATTCGGAGTCACCTAGTGCAG” it was 11100 fluorescence intensity (a.u.); in that of “GTCTTTTGGTGGGTGGGAAATCACTTCCATTTCCCATTAGCGGAGTCACCTAGTGCAG”, 11300 fluorescence intensity (a.u.); in that of “TCTCTGGTGGCTCCCTGGCGCTCCTCTTCACTCCATCCTCCGGAGTCACCTAGTGCAG”, 9090 fluorescence intensity (a.u.).
“CGTGTCGAGCTCTGTCTCCTCGTCTTCATCCGCCGCTTCACGGAGTCACCTAGTGCAG”: the binding signal was 18100 fluorescence intensity (a.u.).
As for “TGGCAGGGTTGCATGGTTCTGGAGGGCGGGCTGTTATATTCGGAGTCACCTAGTGCAG”, the binding signal was 13500 fluorescence intensity (a.u.).
Take “GTGGCGACTGTTATCCCTAATTTTGCGGACTTGCTCTGATCGGAGTCACCTAGTGCAG”: the binding signal is 9800 fluorescence intensity (a.u.).
Then “TCGTGCGTGCGTGAGGGAGGTCGTGGTGGTGGTGGTGGTGCGGAGTCACCTAGTGCAG”, with 9020 fluorescence intensity (a.u.); and “CGCTTCCATCTCTCTCTGTCTCTCTTCTTTTTGACCTCTTCGGAGTCACCTAGTGCAG”, with 11900 fluorescence intensity (a.u.); and “CGCTTGATCTGGGGTGGGGTCGCGAGTGGTGGAGGAGGTGCGGAGTCACCTAGTGCAG”, with 16600 fluorescence intensity (a.u.).
Regarding “CTCTCTTGCCTCTCCTGTCTCTTTCTCGGATTTTTCTCATCGGAGTCACCTAGTGCAG”, the binding signal was 9020 fluorescence intensity (a.u.).
Then “CTCTCCATCCGCTCGCGGCTCGCGCTCGCCCATCCAATCCCGGAGTCACCTAGTGCAG”, with 10600 fluorescence intensity (a.u.); and “GGTTATGGTTCAATTCTAATGTTCCTTTGGTGTCACATTTCGGAGTCACCTAGTGCAG”, with 8200 fluorescence intensity (a.u.); and “TTGTTGGGTGGGGACGTGGGGTGGGGTTCATGGAGTGGTTCGGAGTCACCTAGTGCAG”, with 24800 fluorescence intensity (a.u.).
Consider “CAACGAGGAGCGATGCATATCTAGCAGTTTTGTTTTTCATCGGAGTCACCTAGTGCAG”, for which the binding signal is 8420 fluorescence intensity (a.u.).
In the case of “GTAGTAGGGGAGGAGTGTATCTAGTAGTATAGGGAGGGAGCGGAGTCACCTAGTGCAG” it was 13000 fluorescence intensity (a.u.); in that of “TGTGCAGTTTTGCTGTTTATGACTAGTTTACCTGTTGTCTCGGAGTCACCTAGTGCAG”, 10800 fluorescence intensity (a.u.).
